Test results reported in the supplement of paper PMC3334620.
In all, about 33,000 sequences were measured (“E-score (-0.5 to 0.5)”: median about -0.0059, highest 2% from about 0.26 on). For the sample, the highest values were picked, then their nearest neighbours and some sequences at random.

These sequences were tested against T1, Cin5 (UniProt P40917) (assay: PBM E-score (8-mer binding enrichment) (E-score (-0.5 to 0.5)); higher = stronger / more preferred TF binding). Settings: protein concentration: 100 nM; construct: GST-full length.
T1 sequence: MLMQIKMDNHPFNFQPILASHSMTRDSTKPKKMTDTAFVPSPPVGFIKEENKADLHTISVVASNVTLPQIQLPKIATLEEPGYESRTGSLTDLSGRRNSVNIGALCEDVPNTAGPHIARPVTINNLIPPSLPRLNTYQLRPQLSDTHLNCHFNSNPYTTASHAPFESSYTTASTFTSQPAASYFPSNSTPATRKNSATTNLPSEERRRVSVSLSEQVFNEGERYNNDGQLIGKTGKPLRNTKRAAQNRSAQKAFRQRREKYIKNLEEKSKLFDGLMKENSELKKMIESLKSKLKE
Experimental: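 Universal 'all 10-mer' protein binding microarrays (Agilent AMADID 015681) probed with GST-tagged S. cerevisiae TFs (full-length or DBD) made by in vitro transcription/translation (PURExpress), about 100-200 nM. Bound TF was detected with fluorescent anti-GST. Each ungapped 8-mer (which stands for itself and its reverse complement) is scored by the PBM enrichment score (E-score), a modified Wilcoxon-Mann-Whitney statistic from -0.5 to +0.5, computed with the Universal PBM Analysis Suite. Scale: above 0.35 generally sequence-specific binding.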

Sequence	PBM E-score
AATATTCC	0.289
ACTAGCAA	0.00926
TTACTAAA	0.266
ACCTTACA	-0.0412
ATAGGCAA	0.157
CCAAAATA	0.113
GTATAAAA	0.26
CTATATAA	0.0999
AACTTTAT	0.123
CTTGAGCC	-0.241
GCTATATA	0.153
ATATACTC	0.209
CAATATAG	0.225
ATTGTTAA	0.0779
CAACTATC	0.0334
ATCCTTCC	-0.2
TCAGTGGA	-0.093
CCAATAGA	-0.01
AATGCATG	0.183
GTTTAATA	0.143
ATTATGCG	0.338
AATAAGCG	0.109
AAGAAGAA	0.0684
GATAACAA	0.1
CTAATGGC	-0.0137

Sequence	PBM E-score
CATATTAC	0.287
AGGAACAA	-0.0886
AAGGTCGA	0.146
CACATAAG	0.109
AAACAATG	0.196
CCAGTCCG	-0.296
ACCAAGAT	0.146
AATTATGG	0.156
ACGAGAGA	-0.0604
TATAAATA	0.283
CATGCTTC	0.0417
GCCTCAAA	0.0112
GCACCACA	-0.122
GAACTAGA	-0.00859
GATAATCC	0.17
ATAAGCAA	0.349
AGAGCTTG	-0.0623
AATAAATT	0.19
AACGCGCG	0.276
AATCTCCG	0.0667
GATTGGAA	-0.0265
AAGTAACT	0.186
ATTTTCCG	0.329
AGTATCAC	0.0484
ACCACAAG	-0.117

Sequence	PBM E-score
ACATAACA	0.286
GCTCTTAA	-0.0595
TAATAGTA	0.228
ATTTGTTC	0.307
ATAACCAA	0.258
AGTATTTA	0.0905
GGTGAACC	-0.108
CTAGTAAA	0.165
CCTCGGGA	-0.13
ATTATTTC	0.3
ATCTAATA	0.19
CCACAACG	-0.153
CTACTTCA	-0.0153
CCCGTTCA	-0.0227
TATAGCAA	0.134
AAGACTCG	-0.0863
GTACGTAC	-0.00455
CCCTGGTA	-0.196
GCTGTTCC	-0.0338
ATGTCAGC	0.272
AGAACTTC	-0.217
AGATATGG	0.26
ATAGTGTC	0.0674
AAACTCAT	0.205
AGGATCCA	-0.0524

Sequence	PBM E-score
ACTACCCG	-0.0362
ACCAGGGG	-0.265
CTCGCTTA	0.346
CATGCTTA	0.259
ATAATTAA	0.303
CATCGAAA	-0.0105
TAAGAAGA	0.122
GCAATGCA	-0.053
AACGTCGG	-0.0613
ATTAGATA	0.301
AAATTAGT	0.293
AAAGCATC	0.134
ATTTGATA	0.319
AGTTGAAG	-0.00489
AGAGACTC	-0.0094
ATATCGAA	0.221
GATATGAA	0.0853
ATATATTG	0.088
GAAGATTC	0.0827
AAATGAGA	0.128
CCGTCGCC	-0.0908
CTAAGGCA	-0.173
ATTATTCA	0.262
ATACTACA	0.285
GGGGCACC	-0.367

Sequence	PBM E-score
AATCATCA	0.229
CCGGGGCG	-0.146
AATCAAAT	0.176
AATCGCTA	-0.0414
CAATTATG	0.141
ACAGACAG	0.195
AAATATAT	0.295
GACCACTA	0.171
CTGCTTAC	0.402
GCGATAGA	0.0484
ACTCGTGG	-0.041
AATATTCA	0.24
CGGGGCAC	-0.242
CTACTACA	0.173
GATATATA	0.266
GCGTGGAA	0.106
AATTAGAC	0.0847
ATAGTTGC	0.272
CAATACTA	0.0648
AAGAGAAA	-0.0461
GTAATTAC	0.175
GCAGCAAC	-0.0419
ATAGTTGG	-0.0107
GCGTTAAC	0.00491
CACCTCTA	0.0362

Sequence	PBM E-score
ACTCCTGG	-0.216
ATTACGGG	0.103
GCTAAGCA	0.0676
TACATCCA	0.0256
CAACCGCG	0.269
CGAAGTAG	0.00111
AGGGAGAC	-0.0805
ATTACATC	0.31
ACTGATTA	0.249
CTATTACA	0.181
AATATGAT	0.297
CCCTCAGG	-0.164
ATATATAC	0.316
ATCATAAT	0.327
GTGAGATA	0.164
GATATCCA	0.183
GCCCACCC	0.191
ACTTTGAG	-0.126
GTCACACA	0.0464
CAATGTGA	0.117
CCAAAGAC	-0.185
ATGCTACA	-0.0162
GCACCGGC	-0.178
CTAAGCAA	0.076
CAAATATC	0.282

Sequence	PBM E-score
CTTTTGTA	0.205
CAACCGCA	0.0315
CATGATGA	0.173
AAATAGAG	-0.0761
GAAGCAGC	-0.162
GTTGATGA	0.154
AGACACCT	-0.048
TAACGTAA	0.415
AGTCAACT	-0.157
ATAATTAT	0.341
CAGTATCA	0.0369
GATCCCAA	-0.0221
ATAATATG	0.289
GTTGAGTA	0.0846
GTTATGAA	0.159
GATCCCTA	-0.0517
CATGGCTA	0.037
GAGCTTAC	0.191
ACCAATAG	-0.123
CGCGATTA	0.263
GGACTAAC	-0.232
ACCATCGG	-0.108
CCTAGAGA	-0.119
ACGTTGCT	0.188
GGCTTTTA	-0.223

Sequence	PBM E-score
AACCCAGA	-0.0895
CTTATCTA	0.276
ATTAACTG	0.237
TTCTCAAA	0.15
ATGATGTG	0.145
AGAGTTAA	0.0368
AATACCTC	0.0347
AGGAGCCG	-0.317
CTCACGCA	0.274
ACCCTGGA	-0.243
GTGACGTA	0.204
GACTGCCC	-0.188
CTTGATTA	0.222
GGTTGAAA	-0.00909
CTCAGATC	0.0619
GCTATGTA	-0.0403
AAACGTAA	0.234
AGTGGAAA	0.0448
CGAATGAC	0.275
GTCTAGCA	-0.0616
AAGCCGCG	-0.0409
GTCAGCGA	-0.0481
CGGCTCGC	0.0606
CGTGCCGA	-0.115
CCTATCCG	-0.0857

Sequence	PBM E-score
CATGCACA	0.156
AGGCTTAG	0.0724
CCTCGCAC	-0.0617
AGAATGAC	0.0989
CGGTAACG	-0.0557
ATGATGAA	0.258
AGGCTTAC	0.258
ATGATATG	0.289
ATGCTATC	-0.00354
ATTACCTA	0.349
AAGCTTAC	0.282
TATAGCCA	0.111
CTCCGCCC	-0.173
ATTATAAT	0.265
GATTCACA	0.0537
ACCCGATA	-0.0171
AACTTGCG	-0.0652
CCACAGAC	-0.0305
CATTCTGG	0.0333
AACCCTTA	0.168
TATAGATA	0.176
TAAACTAA	0.252
ATATTGAG	0.266
ACATAATA	0.364
CTCGCGAC	0.107

Sequence	PBM E-score
GTGGCTAA	0.181
GCTATCCC	-0.129
ACACATAG	-0.0306
CTTAGATC	-0.0574
CAATAATC	0.233
CCTTCATA	0.0109
CTGCCAAA	-0.065
ATTATAAG	0.188
GCAATCAA	0.195
CCTGCGAG	-0.0365
ACGATTAT	0.274
CTGTGACC	0.0399
CCACGGAC	-0.237
AATTATGA	0.257
GCATGATA	0.168
AACTCGAT	0.15
ACTGATAC	-0.00272
CATTATAA	0.0881
AAGAGAAT	0.261
CAATACCA	0.0989
TCTGGGCA	-0.124
AAGTAATG	0.184
GGTGCTTA	0.0985
AAACAATT	0.154
ACAGCGAA	-0.00314

Sequence	PBM E-score
GCGATTAC	0.264
CTTTATGC	-0.0141
GTATAAGA	0.0464
CATCAAAC	0.0949
AGGAAAAG	0.0753
GTATAAAC	0.26
ATTAATAA	0.336
TATTAATA	0.297
CGAACAAA	0.272
CATATATG	0.114
ACCACGCG	-0.0218
AATAATGT	0.273
GGGAATGA	0.277
GTAAATAA	0.189
GCCGCTAC	-0.0553
ACCTAAGC	0.327
CTCATTAA	0.175
AATATCGG	0.179
CAGGGACA	-0.0907
CCTAATCG	0.155
CATCATAA	0.139
GTTCAAAA	-0.105
CGGCTTAC	0.358
CCTGGTAC	-0.1
GAAGCGAA	-0.0046

Sequence	PBM E-score
CTTAGTGA	0.0718
AGGGTGTC	-0.136
CAATTAAC	0.134
CATGATTC	-0.0303
CTTAATAA	0.267
AATATATG	0.248
ATGCTTCA	0.0559
TGATTAAA	0.0915
AAATGTAT	0.276
AATATTTA	0.217
CAAAGTCA	0.107
CAATTATC	0.277
ATAACGAC	0.238
GCTACGGA	-0.165
GTGAGGAA	-0.138
GAGTAATA	0.26
AATTAATA	0.341
CATCTCAC	0.0306
GAAACTAA	0.0253
ACCACCTG	-0.0268
CCACGTAA	0.165
CTAAATAA	0.0261
GTCTAACA	-0.192
CATGGCGA	-0.0534
AGTTTCTG	0.0528

Sequence	PBM E-score
GACCGCCA	-0.0859
CTGCAGTC	-0.165
ACTACTAA	0.177
TGCTTAAA	0.102
AGCGTCAG	-0.124
GTGCCAGA	-0.293
ATATTATA	0.265
CTTATTGA	0.125
ATCCGTTC	0.0322
GGAATCAA	0.0945
ATCTGGGC	-0.0822
CAGCATGC	-0.0241
GATATACA	0.138
GAGGTTAA	-0.0963
ATGAATGG	0.301
CGTATTAG	0.109
CAATTGGC	0.165
AGCCTTGC	-0.0563
ACATGATA	0.187
CAAGAATC	0.133
CTGGAGAA	-0.202
ACTATTAA	0.162
CAAATGAA	-0.0217
ATTGCTTA	0.259
GCTGATTA	0.279

Sequence	PBM E-score
TAGTAATA	0.27
ATGATAAC	0.262
GAGCGGTA	-0.0453
ACTCGCGA	0.214
GCATAAGA	0.0468
ATGTTGTG	0.151
ATTAATTC	0.238
GGGCGAAA	0.0331
CCGAATTA	0.0794
AACCTGAC	0.131
CAATCATA	0.201
AGTAATGG	0.162
CAATATAA	0.295
AATTGGGC	0.0334
CATCCCAA	0.0478
GCTCTACC	-0.288
ATGGAACA	-0.0505
CTTTTGGA	-0.0744
TCTAAACA	-0.115
ATTAGCTA	0.3
